Structures are written as SMILES. Results filed as inconclusive are left out. Activity calls are given as the source filed them. Calls come from the whole dose curve; as a rule, active = well fitted cell-killing curve with a large enough effect; inconclusive = small, poorly fitted or top-dose-only effect, or effect the other way; inactive = no such curve, though single readings can be large or run the other way.

Assay [1] can be described thus: Quantitative High-Throughput drug screen in 47 multiple myeloma cell lines against the NCATS MIPE library collection: VP6_DJ cell viability assay (AID 1919867). Note: nearly all actives have a fitted effect of over 40% in size. Put shortly: (§1)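 500 cells/well per myeloma line exposed to pinned MIPE 4.0 compounds for 48 h at 37 °C, 5% CO2. Viability read as ATP by CellTiter-Glo luminescence, normalised to DMSO-only (100%) and media-only (0%) wells.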

A short description of assay [2]: Quantitative High-Throughput drug screen in 47 multiple myeloma cell lines against the NCATS MIPE library collection: PE2_PLB cell viability assay (AID 1919869). Note: nearly all actives have a fitted effect of over 35% in size. In a few lines: as §1
Assay [3] in a line: Quantitative High-Throughput drug screen in 47 multiple myeloma cell lines against the NCATS MIPE library collection: PCM6_Riken cell viability assay (AID 1919870). Note: nearly all actives have a fitted effect of over 30% in size. In a few lines:
as §1

A short description of assay [4]: Quantitative High-Throughput drug screen in 47 multiple myeloma cell lines against the NCATS MIPE library collection: RPMI8226_ATCC cell viability assay (AID 1919871). Note: nearly all actives have a fitted effect of over 30% in size. In a few lines: as §1
Assay [5] is described as follows: Quantitative High-Throughput drug screen in 47 multiple myeloma cell lines against the NCATS MIPE library collection: OPM2_DSMZ cell viability assay (AID 1919872). Note: nearly all actives have a fitted effect of over 30% in size. Put shortly: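 CellTiter-Glo luminescence (ATP) after 48 h compound exposure, 37C/5% CO2; 500 cells/well; MIPE 4.0 approved/investigational drugs pinned in; DMSO = 100%, media only = 0% viability.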
Assay [6] is described as follows: Quantitative High-Throughput drug screen in 47 multiple myeloma cell lines against the NCATS MIPE library collection: KMS11_JCRBsus cell viability assay (AID 1919873). Note: nearly all actives have a fitted effect of over 50% in size. Put shortly:
as §1

Assay [7] can be described thus: Quantitative High-Throughput drug screen in 47 multiple myeloma cell lines against the NCATS MIPE library collection: KMS28BM_JCRB cell viability assay (AID 1919874). Note: nearly all actives have a fitted effect of over 35% in size. Put shortly: as §1
Potency is the fitted concentration of half-maximal effect.

Regarding `COc1ccc(-c2cc(=O)c3c(O)cc(O[C@@H]4O[C@H](CO[C@@H]5O[C@@H](C)[C@H](O)[C@@H](O)[C@@H]5O)[C@@H](O)[C@H](O)[C@@H]4O)cc3o2)cc1O`, the Potency is 14.8 µM (active) in assay [1], 23.5 µM (active) in assay [2] and 11.8 µM (active) in assay [3]. Moreover, the Potency result in assay [4], in assay [5], in assay [6] and in assay [7] was “inactive” throughout.
Take `CNc1nc(-c2ccc3c(N)n[nH]c3c2)cc(N2C[C@@H](C(=O)NC3CCCCC3)CC[C@@H]2C)n1`: the Potency is 5.9 µM (active) in assay [1]; 6.62 µM (active) in assay [2]; 18.7 µM (active) in assay [3]; 23.5 µM (active) in assay [5]; 5.26 µM (active) in assay [6]; 23.5 µM (active) in assay [7].
In the case of `Cc1[nH]c(C=C2C(=O)Nc3ccc(S(=O)(=O)N(C)c4cccc(Cl)c4)cc32)c(C)c1C(=O)N1CCN(C)CC1`, the Potency in assay [1] was 13.2 µM (active); in assay [2] it was 16.6 µM (active); in assay [3], 14.8 µM (active); in assay [4], 23.5 µM (active); in assay [5], 20.9 µM (active); in assay [6] it was 11.8 µM (active). For the same compound, in assay [7], the Potency was 16.6 µM (active).
With `NCc1c[nH]c(=S)n1[C@H]1CCc2c(F)cc(F)cc2C1`, the Potency in assay [1] is 3.32 µM (active); in assay [2] it was 16.6 µM (active); in assay [3] it was 2.96 µM (active); in assay [4], 26.4 µM (active); in assay [6] it was 20.9 µM (active); in assay [7] it was 20.9 µM (active).
On to `CC(=O)O[C@]1(C(C)=O)CC[C@H]2[C@@H]3C=C(Cl)C4=CC(=O)[C@@H]5C[C@H]5[C@]4(C)[C@@H]3CC[C@@]21C`, for which the Potency in assay [1] was 7.43 µM (active); in assay [2] it was 11.8 µM (active); in assay [4], 20.9 µM (active). In addition, the Potency result in assay [5], in assay [6] and in assay [7] was “inactive” throughout.
In the case of `CC=C(C(=CC)c1ccc(O)cc1)c1ccc(O)cc1`, the Potency in assay [1] is 18.7 µM (active); in assay [2], 20.9 µM (active); in assay [3], 20.9 µM (active); in assay [5], 18.7 µM (active).
With `COc1cc2ncnc(Nc3cc(Br)c(O)c(Br)c3)c2cc1OC`, the Potency in assay [1] is 0.0148 µM (active); in assay [2], 0.0833 µM (active); in assay [3], 0.0332 µM (active); in assay [4] it was 8.33 µM (active). The Potency entry in assay [7] is “inactive”.
Turning to `O=S(=O)(O)c1ccc2cc(N=Nc3cc(S(=O)(=O)O)c4cccnc4c3O)ccc2c1`, the Potency in assay [1] is 16.6 µM (active); in assay [2], 3.32 µM (active); in assay [4], 16.6 µM (active); in assay [7] it was 1.87 µM (active). Also, in assay [5], the Potency result is “inactive”.
For the compound `NC[C@H]1O[C@H](O[C@@H]2[C@@H](O)[C@@H](O[C@H]3O[C@H](CO)[C@@H](O)[C@H](N)[C@@H]3O)[C@H](N)C[C@@H]2N)[C@H](O)[C@@H](O)[C@H]1O`, in assay [1], the Potency is 16.6 µM (active). Besides, the Potency entry in assay [2], in assay [3], in assay [4], in assay [5], in assay [6] and in assay [7] was “inactive” each time.
In the case of `Cc1ccccc1C(=O)c1ccc(Nc2ccc(Br)cc2N)cc1Cl`, the Potency in assay [1] was 16.6 µM (active); in assay [2] it was 18.7 µM (active); in assay [4], 11.8 µM (active); in assay [5], 23.5 µM (active); in assay [6], 18.7 µM (active).
Take `N[C@@H](CC(=O)N1CCn2c(nnc2C(F)(F)F)C1)Cc1cc(F)c(F)cc1F`: the Potency entry in assay [1], in assay [3], in assay [4], in assay [5] and in assay [6] was “inactive” each time. The values for the Potency in assay [2] and in assay [7] were 3.72 µM (active) and 4.69 µM (active), respectively.
As to `c1cc(OCCN2CCCCC2)cc(-c2n[nH]c3ccc(-c4ncn[nH]4)cc23)c1`, the Potency in assay [1] was 11.8 µM (active); in assay [2], 10.5 µM (active); in assay [3], 16.6 µM (active); in assay [6], 16.6 µM (active).
As for `C[C@@H]1O[C@@H](O[C@H]2CC[C@@]3(C)[C@H](CC[C@@H]4[C@H]3C[C@@H](O)[C@]3(C)[C@@H](C5=CC(=O)OC5)CC[C@]43O)C2)C[C@H](O)[C@@H]1O[C@H]1C[C@H](O)[C@H](O[C@H]2C[C@H](O)[C@@H](O)[C@@H](C)O2)[C@H](C)O1` (stereo in doubt), the Potency in assay [1] is 0.136 µM (active); in assay [2] it was 0.215 µM (active); in assay [4], 0.215 µM (active); in assay [5], 0.121 µM (active); in assay [6], 0.191 µM (active); in assay [7], 0.0959 µM (active).
As for `CC(C)C[C@@H](C(=O)N[C@H](C(=O)OC1CCCC1)c1ccccc1)[C@H](O)C(=O)NO`, the Potency in assay [1] is 16.6 µM (active); in assay [2] it was 29.6 µM (active); in assay [3], 18.7 µM (active); in assay [6], 18.7 µM (active); in assay [7], 20.9 µM (active).
Turning to `COc1c(C)c2c(c(O)c1CC=C(C)CCC(=O)O)C(=O)OC2`, the Potency was 5.9 µM (active) in assay [1]; 3.32 µM (active) in assay [2]; 7.43 µM (active) in assay [4]; 11.8 µM (active) in assay [5]; 2.64 µM (active) in assay [7]. Also, the Potency result in assay [3] was “inactive”.
With `CN1CCc2c(n(Cc3ccc(C(=O)NO)cc3)c3ccccc23)C1`, the Potency is 13.2 µM (active) in assay [1]; 20.9 µM (active) in assay [2]; 20.9 µM (active) in assay [3]; 18.7 µM (active) in assay [6]; 18.7 µM (active) in assay [7].
For `CCCC1OC2C[C@@H]3[C@H]4CCC5=CC(=O)C=C[C@]5(C)[C@H]4C(O)C[C@]3(C)[C@]2(C(=O)CO)O1` (some centres undefined), the Potency result in assay [1] and in assay [2] was “inactive” in each case. In addition, the Potency in assay [6] was 0.0015 µM (active).
As for `Cc1cccc(Nc2nc(N[C@@H]3CCCC[C@H]3N)ncc2C(N)=O)c1`, the Potency in assay [1] is 5.26 µM (active); in assay [2], 18.7 µM (active); in assay [6] it was 26.4 µM (active).
Consider `Cc1cc(-c2ncc(CC(=O)Nc3ccc(-c4cnccn4)cn3)cc2C)ccn1`, for which the results for the Potency in assay [1], in assay [2] and in assay [6] were 18.7 µM (active), 18.7 µM (active) and 1.87 µM (active), respectively. The Potency result in assay [7] is “inactive”.
As for `CC(C)(O)CC(=O)NCCn1ccc2ncnc(Nc3ccc(Oc4cccc(C(F)(F)F)c4)c(Cl)c3)c21`, in assay [1], the Potency entry is “inactive”. Besides, the values for the Potency in assay [2] and in assay [7] were 23.5 µM (active) and 26.4 µM (active), respectively.
Regarding `C[C@@H](O)[C@H]1C(=O)N2C(C(=O)OCOC(=O)C(C)(C)C)=C(SC3CN(C4=NCCS4)C3)[C@H](C)[C@H]12`, the Potency entry in assay [1], in assay [4], in assay [5] and in assay [6] was “inactive” each time. Further, in assay [3], the Potency was 23.5 µM (active).
In the case of `O=C(NC[C@H](O)CO)c1ccncc1Nc1ccc(I)cc1F`, the Potency is 10.5 µM (active) in assay [1], 5.26 µM (active) in assay [2], 0.833 µM (active) in assay [4] and 2.64 µM (active) in assay [6]. The Potency entry in assay [7] is “inactive”.
With `CCC(=O)OCC(=O)[C@@]1(OC(=O)CC)[C@@H](C)C[C@@H]2[C@H]3CCC4=CC(=O)C=C[C@]4(C)[C@@]3(F)[C@@H](O)C[C@@]21C`, the Potency in assay [1] is 11.8 µM (active); in assay [3], 7.43 µM (active); in assay [4] it was 0.418 µM (active); in assay [6], 0.0526 µM (active).
As for `CN1CCN(c2cccc(Nc3nc4c(-c5ccc(S(C)(=O)=O)cc5)cccn4n3)c2)CC1`, the Potency in assay [1] is 0.743 µM (active); in assay [2] it was 1.05 µM (active); in assay [4], 9.35 µM (active); in assay [7] it was 0.743 µM (active).
As for `NC(N)=Nc1nc(CSCCC(N)=NS(N)(=O)=O)cs1`, the Potency in assay [1] was 5.26 µM (active); in assay [3] it was 14.8 µM (active). Further, the Potency entry in assay [4] and in assay [6] was “inactive” each time.
On to `CCCCN(CCCC)CC(O)c1cc(Cl)cc2c1-c1ccc(Cl)cc1C2=Cc1ccc(Cl)cc1` (centres undefined), for which the results for the Potency in assay [1], in assay [2] and in assay [7] were 23.5 µM (active), 20.9 µM (active) and 23.5 µM (active), respectively.
Consider `Cc1cnc(CNC(=O)c2c(=O)c3ccc(N4CCCN(C)CC4)nc3n3c2sc2ccccc23)cn1`, for which the Potency entry in assay [1], in assay [2], in assay [6] and in assay [7] was “inactive” throughout. The Potency in assay [4] was 8.12 µM (active).

The record behind these values is PubChem BioAssay (NCATS).
